Screen size: about 3,200 compounds; about 300 (9.4%) showed activity. Shown is part of a subset that was picked to be rich in actives.
Test system: A673/TR/shEF
Assay: cell viability (LOESS-normalised, relative to median of negative controls) (log2 ratio); higher = more viable cells (less compound effect), active = hit call of the paper (over 3 MAD below the median)
Conditions: treatment time: 72 h
In short: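 For three days, A673/TR/shEF Ewing sarcoma cells in 384-well plates (1,500 per well) were treated with library compounds at two or more concentrations or with DMSO controls, after doxycycline had been added or withheld 24 h beforehand to induce EWS-FLI1 shRNA knockdown. Viability was read by CellTiter-Glo luminescence on an Envision reader. The data were LOESS-corrected per plate, divided by the median of negative controls and log2-transformed.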

[1] = 0.25 µM, library screen: screen1, EWS-FLI1 expression: high (no doxycycline)
[2] = 0.25 µM, library screen: screen1, EWS-FLI1 expression: low (doxycycline-induced shRNA knockdown)
[3] = 2.5 µM, library screen: screen1, EWS-FLI1 expression: high (no doxycycline)
[4] = 2.5 µM, library screen: screen1, EWS-FLI1 expression: low (doxycycline-induced shRNA knockdown)
[5] = 0.103 µM, library screen: screen3, EWS-FLI1 expression: high (no doxycycline)
[6] = 0.103 µM, library screen: screen3, EWS-FLI1 expression: low (doxycycline-induced shRNA knockdown)
[7] = 0.308 µM, library screen: screen3, EWS-FLI1 expression: high (no doxycycline)
[8] = 0.308 µM, library screen: screen3, EWS-FLI1 expression: low (doxycycline-induced shRNA knockdown)
[9] = 0.926 µM, library screen: screen3, EWS-FLI1 expression: high (no doxycycline)
[10] = 0.926 µM, library screen: screen3, EWS-FLI1 expression: low (doxycycline-induced shRNA knockdown)
[11] = 2.8 µM, library screen: screen3, EWS-FLI1 expression: high (no doxycycline)
[12] = 2.8 µM, library screen: screen3, EWS-FLI1 expression: low (doxycycline-induced shRNA knockdown)
[13] = 8.3 µM, library screen: screen3, EWS-FLI1 expression: high (no doxycycline)
[14] = 8.3 µM, library screen: screen3, EWS-FLI1 expression: low (doxycycline-induced shRNA knockdown)
[15] = 25 µM, library screen: screen3, EWS-FLI1 expression: high (no doxycycline)
[16] = 25 µM, library screen: screen3, EWS-FLI1 expression: low (doxycycline-induced shRNA knockdown)
[17] = 0.25 µM, library screen: screen2, EWS-FLI1 expression: high (no doxycycline)
[18] = 0.25 µM, library screen: screen2, EWS-FLI1 expression: low (doxycycline-induced shRNA knockdown)
[19] = 2.5 µM, library screen: screen2, EWS-FLI1 expression: high (no doxycycline)
[20] = 2.5 µM, library screen: screen2, EWS-FLI1 expression: low (doxycycline-induced shRNA knockdown)

Measured: cell viability (log2)

Nc1ccc(S(=O)(=O)Nc2ccccn2)cc1
inactive: [1] 0.0477 | [2] 0.097 | [3] 0.18 | [4] 0.163

Nc1ccc(S(=O)(=O)Nc2ncccn2)cc1
inactive: [5] 0.169 | [6] 0.0541 | [1] 0.0966 | [2] 0.142 | [7] 0.163 | [8] 0.0301 | [9] 0.117 | [10] 0.108 | [3] 0.146 | [4] 0.202 | [11] 0.14 | [12] 0.0823 | [13] 0.0532 | [14] 0.0153 | [15] 0.0911 | [16] 0.15

Nc1ccc(S(=O)(=O)Nc2ccnn2-c2ccccc2)cc1
active: [19] -0.179 | [20] -0.12
inactive: [1] 0.0545 | [2] -0.0171 | [17] 0.053 | [18] 0.048 | [3] 0.14 | [4] 0.0403

COC(=O)C[C@H]1C(C)(C)C(=O)[C@@H]2CC3C4=CC(=O)O[C@@H](c5ccoc5)[C@]4(C)CC[C@@H]3[C@@]1(C)C2=O (some centres undefined)
inactive: [1] 0.00456 | [2] 0.0839 | [3] 0.0543 | [4] 0.0477

COc1ccc2c(c1)O[C@@H]1c3ccc(OC)cc3OC[C@H]21
inactive: [1] 0.0429 | [2] 0.176 | [3] 0.0512 | [4] 0.136

C[C@]12CC[C@H](O)C[C@H]1C[C@@H]1OC13C2[C@H](O)C(=O)[C@]1(C)[C@@H](C2=CC(=O)OC2)CC[C@]31O (some centres undefined)
inactive: [1] 0.026 | [2] -0.0692 | [3] 0.111 | [4] -0.106

C[C@H]1O[C@@H](O[C@H]2[C@@H](O)C[C@H](O[C@H]3[C@@H](O)C[C@H](O[C@H]4CC[C@@]5(C)[C@H](CC[C@@H]6[C@@H]5C[C@@H](O)[C@]5(C)[C@@H](C7=CC(=O)OC7)CC[C@]65O)C4)O[C@@H]3C)O[C@@H]2C)C[C@H](O)[C@@H]1O
active: [3] -2.32 | [4] -1.91
inactive: [1] -0.0229 | [2] -0.153

C[C@H]1O[C@@H](O[C@H]2[C@@H](O)C[C@H](O[C@H]3[C@@H](O)C[C@H](O[C@H]4CC[C@@]5(C)[C@H](CC[C@@H]6[C@@H]5CC[C@]5(C)[C@@H](C7=CC(=O)OC7)CC[C@]65O)C4)O[C@@H]3C)O[C@@H]2C)C[C@H](O)[C@@H]1O
active: [1] -2.45 | [2] -2.04 | [3] -3.94 | [4] -4.23

CC(=O)N[C@@H]1[C@@H](O)[C@H](O)[C@@H](CO)O[C@H]1O
inactive: [1] 0.0385 | [2] 0.0648 | [3] 0.0809 | [4] 0.0429

CC(C)CC1NC(=O)C(Cc2ccccc2)NC(=O)C(CCN)NC(=O)C(NC(=O)C(CCN)NC(=O)C(CCO)NC(=O)C(CCN)NC=O)CCNC(=O)C(CCO)NC(=O)C(CCN)NC(=O)C(CCN)NC1=O.COc1cc(Cc2cnc(N)nc2N)cc(OC)c1OC (centres undefined)
inactive: [1] 0.0686 | [2] 0.0873 | [3] 0.182 | [4] 0.054

Cc1ccccc1N1CCN(S(=O)(=O)C[C@]23CCC(CC2NC(=O)[C@@H](N)CCS(C)(=O)=O)C3(C)C)CC1 (some centres undefined)
inactive: [17] 0.163 | [18] 0.172 | [19] 0.18 | [20] 0.0913

CC(C)=CCCC1(C)C=Cc2c(O)c3c(c(CC=C(C)C)c2O1)OC12C(=CCCC1C(C)(C)OC2(CC=C(C)C(=O)O)C(=O)O)C3=O (centres undefined)
inactive: [1] 0.0468 | [2] -0.0618 | [3] 0.121 | [4] 0.0265

CN(C)C(=O)/N=N/C(=O)N(C)C
inactive: [17] 0.0755 | [18] 0.0201 | [19] 0.21 | [20] 0.117

COc1ccc(Cl)cc1C(=O)NCCc1ccc(S(=O)(=O)NC(=O)NC2CCCCC2)cc1
inactive: [5] 0.115 | [6] 0.0621 | [1] 0.0607 | [2] 0.0399 | [17] 0.171 | [18] 0.0382 | [7] 0.175 | [8] 0.0954 | [9] 0.104 | [10] 0.103 | [3] 0.0749 | [4] 0.0806 | [19] 0.0699 | [20] 0.0189 | [11] 0.125 | [12] 0.0778 | [13] 0.113 | [14] 0.0685 | [15] 0.0907 | [16] 0.0579

Cc1cnc(C(=O)NCCc2ccc(S(=O)(=O)NC(=O)NC3CCCCC3)cc2)cn1
inactive: [5] 0.103 | [6] 0.0573 | [17] 0.139 | [18] -0.00978 | [7] 0.195 | [8] 0.0857 | [9] 0.143 | [10] 0.063 | [19] 0.155 | [20] 0.035 | [11] 0.0953 | [12] 0.0849 | [13] 0.13 | [14] 0.0833 | [15] 0.172 | [16] 0.135
